Luciferase inh – blocks Photinus pyralis firefly luciferase activity | hit rate 2.2% among 72,000 | purified firefly luciferase, luminescence, 8 min | Potency, µM (top dose mostly 57.1 µM), actives largely listed as inhibitors | P08659; active = well fitted inhibition curve with a large enough effect; note: nearly all actives have a fitted effect of over 40% in size
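Substrate buffer containing 10 uM ATP (pH 7.2 imidazole, Mg2+, KCl, detergent, BSA) is dispensed, compound pinned in, then luciferase/luciferin detector mix added. After 8 min at ambient temperature, light output is measured.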
GBA mod – alters purified human glucocerebrosidase activity | hit rate 1.1% among 48,000 | Potency, µM | purified enzyme, resorufin glucoside fluorescence (screen aimed at inhibitors), 20 min; in the data active = potency below about 15 µM;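 note: the screen sought inhibitors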
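Compounds titrated against 0.2 nM normal enzyme, 30 uM resorufin beta-D-glucopyranoside substrate, citrate/phosphate buffer with taurocholate and tween-20, pH 5.9. Reaction ran 20 min at room temperature; fluorescence (Ex 548/Em 600) gave AC50.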
Bst PK mod – pyruvate kinase (B. stearothermophilus) modulation. purified pyruvate kinase, luminescence ATP production; ribose 5-phosphate activator present at AC10. Potency, µM. hit rate 1.2% among 51,000; in the data active = potency below about 11 µM;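 the screen sought inhibitors and activators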
Each line names hits and unclear results; the compound was inactive in the other large screens. Hits are enriched below; roughly 3.2% of the tested compounds scored in any of these assays.

O=C(O)Cc1cccnc1	none (no result: GBA mod, Bst PK mod)
COc1ccc(-c2nnn(CC(=O)c3ccccc3)n2)cc1OC	none
O=C(COc1ccccc1)Nc1nc2ccccc2[nH]1	Luciferase inh 20µM (no result: Bst PK mod)
COc1cc(-c2nnn(CC(=O)NC3CCS(=O)(=O)C3)n2)ccc1OCc1ccccc1 (stereo not drawn)	Luciferase inh 13µM (no result: GBA mod, Bst PK mod)
CN1[C@H](CC(=O)c2ccccc2)CCC[C@H]1C[C@@H](O)c1ccccc1	none (no result: GBA mod, Bst PK mod)
CS(=O)(=O)c1cccc(C(=O)NCc2ccccc2)c1	none
COc1ncc2ncc(=O)n(CCc3ccccc3)c2n1	none (no result: GBA mod, Bst PK mod)
COc1ncc2nc(-c3ccccc3)c(=O)n(Cc3cccs3)c2n1	none (no result: GBA mod, Bst PK mod)
O=C(c1cc(-c2ccccc2)nc2ccccc12)N1CCOCC1	none (no result: GBA mod, Bst PK mod)
COc1ccc(-c2nnn(CC(=O)N(CC(=O)NC3CCCC3)c3cccc(C)c3)n2)cc1OC	none (no result: GBA mod)
Cc1ccccc1Nc1nc(CSc2nnc(-c3ccoc3C)n2C)cs1	Luciferase inh 25.1µM (no result: GBA mod, Bst PK mod)
C/C(=C(/CCO)SSC[C@@H]1CCCO1)N(C=O)Cc1cnc(C)nc1N	none (no result: GBA mod, Bst PK mod)
O=C(O)CCc1nc2ccccc2[nH]1	none (no result: GBA mod, Bst PK mod)
O=C(Oc1ccccc1)N1CCC2(CCCN(c3ccncc3)C2)CC1	none (no result: GBA mod, Bst PK mod)
Cc1c(-c2nc(N)nc(C3CC3)c2C)nc(N)nc1C1CC1	none (no result: GBA mod, Bst PK mod)
CS(=O)(=O)Nc1cccc(-c2nc(NCCN3CCOCC3)c3ccccc3n2)c1	none (no result: GBA mod, Bst PK mod)
Cc1ccc(C2CCN(C(=O)Nc3ccccc3)C2)cc1 (stereo not drawn)	Luciferase inh 25µM (no result: Bst PK mod)
CCOc1ccc(-c2cc(C(=O)N3CCN(C)CC3)c3ccccc3n2)cc1	Luciferase inh 2µM, Bst PK mod 3.06
COc1ccc(C)cc1NC(=O)CSc1nnc(-c2ccc(C)cc2)o1	none (no result: GBA mod, Bst PK mod)
C[C@H]1[C@H](C)CC[C@@]2(C(=O)O)CC[C@]3(C)C(=CC[C@@H]4[C@@]5(C)CC[C@H](O)C(C)(C)[C@@H]5CC[C@@]43C)[C@@H]12	none (no result: GBA mod, Bst PK mod)
COc1ccc(N(CC(=O)NC2CCCC2)C(=O)Cn2nnc(-c3ccc(F)cc3)n2)cc1OC	GBA mod 8.6

Screens deposited in PubChem by National Center for Advancing Translational Sciences (NCATS).
